# Source: the supplement of paper PMC9950053
# Structures can show the parent of a compound that is named as a salt.
# Tested on: Danio rerio larvae (5 dpf)
# Assay: habituation (activity change first vs second 5 min of 1-s interval sound, period 17) minus DMSO control (percentage points); higher = larger habituation measure than DMSO larvae
# Settings: 10 µM; exposure time: 3 h pre-incubation + 3 h imaging
# Description: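 Wild-type 5 dpf zebrafish larvae (n=48 per drug, 96-well plates, 28.5 °C) were exposed to Tocris FDA-approved library compounds at 10 µM (0.1% DMSO) for 3 h before and 3 h during imaging. Images were taken every 6 s during visual (moving coloured lines) and acoustic stimuli, and larvae were tracked with the DeepLabCut-based Z-LaP Tracker. Each behavioural measure is the treated-group mean minus the DMSO vehicle control mean (n=844), in percentage points. This mapping covers compounds with 4-character plate codes.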
row,Compound,habituation
1,N#Cc1ccc(C(c2ccc(C#N)cc2)n2cncn2)cc1 [Letrozole],3.66
2,CC(C)N(CCCCOCC(=O)NS(C)(=O)=O)c1cnc(-c2ccccc2)c(-c2ccccc2)n1 [Selexipag],-0.762
3,OCCN(CCO)c1nc(N2CCCCC2)c2nc(N(CCO)CCO)nc(N3CCCCC3)c2n1 [Dipyridamole],5.96
4,CC(C)(C(=O)c1cccnc1)c1cccnc1 [Metyrapone],0.481
5,C[C@H](Cc1cc2c(c(C(N)=O)c1)N(CCCO)CC2)NCCOc1ccccc1OCC(F)(F)F [Silodosin],7.86
6,CC(=O)S[C@@H]1CC2=CC(=O)CC[C@]2(C)[C@H]2CC[C@@]3(C)[C@@H](CC[C@@]34CCC(=O)O4)[C@H]12 [Spironolactone],2.5
7,CC(=O)Oc1ccccc1C(=O)O [Aspirin],-4.51
8,CCCc1nc2c(C)cc(-c3nc4ccccc4n3C)cc2n1Cc1ccc(-c2ccccc2C(=O)O)cc1 [Telmisartan],-1.73
9,N[C@@H]1[C@H]2CN(c3nc4c(cc3F)c(=O)c(C(=O)O)cn4-c3ccc(F)cc3F)C[C@@H]12 [Trovafloxacin mesylate],-4.07
10,COc1cc2nc(N3CCN(C(=O)c4ccco4)CC3)nc(N)c2cc1OC [Prazosin hydrochloride],0.443
11,CCCCc1nc(Cl)c(CO)n1Cc1ccc(-c2ccccc2-c2nnn[nH]2)cc1 [Losartan potassium],1.01
12,CN1CCC[C@@H]1CCO[C@](C)(c1ccccc1)c1ccc(Cl)cc1 [Clemastine fumarate],-6.62
13,CC[C@H](C)C(=O)O[C@H]1C[C@@H](C)C=C2C=C[C@H](C)[C@H](CC[C@@H]3C[C@@H](O)CC(=O)O3)[C@H]21 [Lovastatin],-2.11
14,CCCCNc1cc(C(=O)O)cc(S(N)(=O)=O)c1Oc1ccccc1 [Bumetanide],-0.555
15,CCOC(=O)c1ncn2c1CN(C)C(=O)c1cc(F)ccc1-2 [Flumazenil],-2.62
16,CN(C)CCc1c[nH]c2ccc(Cn3cncn3)cc12 [Rizatriptan benzoate],-1.58
17,Cc1ccsc1C(=CCCN1CCC[C@@H](C(=O)O)C1)c1sccc1C [Tiagabine hydrochloride],6.37
18,Nc1ncn([C@H]2C[C@H](O)[C@@H](CO)O2)c(=O)n1 [Decitabine],7.42
19,CCOc1cc(CC(=O)N[C@@H](CC(C)C)c2ccccc2N2CCCCC2)ccc1C(=O)O [Repaglinide],-7.53
20,CN(CCOc1ccc(CC2SC(=O)NC2=O)cc1)c1ccccn1 (stereo not given) [Rosiglitazone],2.04

row,Compound,habituation
1,CN1CCN2c3ncccc3Cc3ccccc3C2C1 (stereo not given) [Mirtazapine],-1.26
2,CCc1c2c(nc3ccc(OC(=O)N4CCC(N5CCCCC5)CC4)cc13)-c1cc3c(c(=O)n1C2)COC(=O)[C@]3(O)CC,9.09
3,COCCCOc1cc(C[C@@H](C[C@H](N)[C@@H](O)C[C@H](C(=O)NCC(C)(C)C(N)=O)C(C)C)C(C)C)ccc1OC [Aliskiren hemifumarate],8.44
4,Nc1ncn([C@@H]2O[C@H](CO)[C@@H](O)[C@H]2O)c(=O)n1 [5-Azacytidine],0.429
5,COC(=O)C1=C(C)NC(C)=C(C(=O)OC(C)C)C1c1cccc2nonc12 (stereo not given) [Isradipine],-15.1
6,CC(CCc1ccc(O)cc1)NCCc1ccc(O)c(O)c1 (stereo not given) [Dobutamine hydrochloride],3.31
7,Cc1ccc(-c2cc(C(F)(F)F)nn2-c2ccc(S(N)(=O)=O)cc2)cc1 [Celecoxib],-9.16
8,COc1ccc(Cl)cc1C(=O)NCCc1ccc(S(=O)(=O)NC(=O)NC2CCCCC2)cc1 [Glibenclamide],0.59
9,CCOc1nc2cccc(C(=O)O)c2n1Cc1ccc(-c2ccccc2-c2nnn[nH]2)cc1 [Candesartan],5.98
10,C[C@]12CC[C@@H]3c4ccc(O)cc4C[C@@H](CCCCCCCCC[S+]([O-])CCCC(F)(F)C(F)(F)F)[C@H]3[C@@H]1CC[C@@H]2O (stereo not given in full),-2.02
11,CC(=O)O[C@H]1C(=O)[C@@]2(C)[C@H]([C@H](OC(=O)c3ccccc3)[C@]3(O)C[C@H](OC(=O)[C@H](O)[C@@H](NC(=O)c4ccccc4)c4ccccc4)C(C)=C1C3(C)C)[C@]1(OC(C)=O)CO[C@@H]1C[C@@H]2O [Taxol],-3.28
12,CC(C)C(=O)OCC(=O)[C@@]12O[C@H](C3CCCCC3)O[C@@H]1C[C@H]1[C@@H]3CCC4=CC(=O)C=C[C@]4(C)[C@H]3[C@@H](O)C[C@@]12C [Ciclesonide],0.71
13,CC(C)C(=O)Nc1ccc([N+](=O)[O-])c(C(F)(F)F)c1 [Flutamide],-15.4
14,NC(=O)N1c2ccccc2C=Cc2ccccc21 [Carbamazepine],2.97
15,CO[C@H]1/C=C/O[C@@]2(C)Oc3c(C)c(O)c4c(O)c(c5c(nc6cc(C)ccn65)c4c3C2=O)NC(=O)/C(C)=C\C=C\[C@H](C)[C@H](O)[C@@H](C)[C@@H](O)[C@@H](C)[C@H](OC(C)=O)[C@@H]1C [Rifaximin],-3.24
16,O=C(O[C@@H]1C[C@@H]2C[C@H]3C[C@H](C1)N2CC3=O)c1c[nH]c2ccccc12 [Dolasetron mesylate],1.05
17,CCCCCOC(=O)Nc1nc(=O)n([C@@H]2O[C@H](C)[C@@H](O)[C@H]2O)cc1F [Capecitabine],-3.27
18,CN(C)CCC[C@@]1(c2ccc(F)cc2)OCc2cc(C#N)ccc21 [Escitalopram oxalate],-6.32
19,COc1ccc(-c2ccc3cc(C(=O)O)ccc3c2)cc1C12CC3CC(CC(C3)C1)C2 [Adapalene],1.1
20,CN1CC2c3ccccc3Oc3ccc(Cl)cc3C2C1 (stereo not given) [Asenapine maleate],-12.6
